Screens (PubChem)
In the library only some 3% were active in any assay of this set; here they are far more common.
SENP8 block-1: human SENP8 protease inhibitors, primary screen, biochemical, fluorescence, Nedd8 protein substrate, uHTS. Sentrin-specific protease 8 (Homo sapiens), Q96LD8. recombinant SENP8. inhibition, % at 20 µM. actives 0.64% (n = 360,000). AID 602440, 2012; in the data active means inhibition mostly above about 40%, no sharp cut-off; inactive means mostly below about 27%
Target sequence (Q96LD8 whole entry, looked up): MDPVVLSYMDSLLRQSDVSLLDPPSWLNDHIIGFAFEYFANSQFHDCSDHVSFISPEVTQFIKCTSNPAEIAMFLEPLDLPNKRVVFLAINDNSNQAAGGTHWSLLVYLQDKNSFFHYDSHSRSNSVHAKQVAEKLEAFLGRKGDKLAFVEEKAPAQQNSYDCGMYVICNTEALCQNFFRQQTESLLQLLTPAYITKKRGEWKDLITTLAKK
SENP8 block-2: SENP8 protease inhibitors, primary screen, biochemical, luminescence; purified SENP8, Z-RLRGG-aminoluciferin cleavage; inhibition, % at 10 µM; actives 1.2% (n = 330,000); AID 2540, 2010; in the data active means inhibition above about 50%
SENP7 inh: SENP7 protease inhibitors, primary screen, biochemical, luminescence, uHTS. recombinant SENP7, Z-RLRGG-aminoluciferin luminescence, 40 min. inhibition, % at 5 µM. actives 1.5% (n = 330,000). AID 434973, 2010;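 active means inhibition above about 50% at the single test dose, limit read from the data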;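 further: plate controls were DMSO with enzyme for no effect and no enzyme buffer wells for full effect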
Target sequence (Q9BQF6 706-1050 limits assumed): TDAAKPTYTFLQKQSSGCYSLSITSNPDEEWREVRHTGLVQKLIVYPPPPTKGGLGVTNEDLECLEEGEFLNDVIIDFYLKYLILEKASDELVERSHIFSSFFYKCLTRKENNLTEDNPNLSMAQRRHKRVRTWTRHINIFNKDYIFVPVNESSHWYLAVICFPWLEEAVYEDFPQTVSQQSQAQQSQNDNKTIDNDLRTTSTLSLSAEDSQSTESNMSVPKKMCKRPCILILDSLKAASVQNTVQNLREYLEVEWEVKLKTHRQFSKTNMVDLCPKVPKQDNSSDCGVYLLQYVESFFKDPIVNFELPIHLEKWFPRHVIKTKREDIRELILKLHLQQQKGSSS
SENP6 inh: SENP6 protease inhibitors, primary screen, biochemical, luminescence, uHTS. Recombinant SENP6 catalytic domain, aminoluciferin luminescence. actives 1.8% (n = 330,000). AID 2599, 2010. Sentrin-specific protease 6 (Homo sapiens), Q9GZR1. inhibition, % at 10 µM;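 active means inhibition above about 50% at the single tested dose, limit read from the data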;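 further: plate controls were DMSO wells with enzyme for no effect and DMSO wells lacking enzyme for full effect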
C8 TRAIL sens: viability loss with TRAIL in NB7+C8 cells, primary screen, TRAIL sensitizer project, cell-based, ATPlite luminescence; actives 1% (n = 360,000); inhibition (viability loss, TRAIL sensitization), % at 10 µM;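 active means compounds causing at least 50% loss of cell viability in the single-dose screen, relative to plate controls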
PPC-1+TRAIL kill: compounds killing PPC-1 cancer cells with TRAIL present, primary screen, TRAIL potentiator project, ATPLite luminescence, uHTS. PPC-1 cells + TRAIL, ATPLite viability luminescence. cell killing (% activity), % at 4 µM or 5 µM. actives 0.41% (n = 220,000);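 active means cell killing above 50% in the first pass at 4 µM, then a duplicate retest at 5 µM averaging 50% or more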;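 further: plate controls were cells with TRAIL plus DMSO for no effect and medium-only wells lacking cells for full effect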
The depositor's hits bear a star; . = no result shown.

SMILES	SENP8 block-1	SENP8 block-2	SENP7 inh	SENP6 inh	C8 TRAIL sens	PPC-1+TRAIL kill
CC(C)(C)c1ccc(C(=O)Nc2ccc(C=C(C#N)C#N)cc2)cc1	-19.6	-3.0	4.1	1.6	52.9*	50.1*
Cc1ccc(CSc2nnc(-c3cccnc3)o2)cc1	11.6	-7.1	-9.8	-6.2	54.1*	-8.3
CCCCCCCCCCCC1N=C(N)NC(CCCO)=C1C(=O)OC (stereo unspecified)	14.5	.	.	.	63.3*	.
COc1cccc(/C=C2\SC(=S)N(CCCC(=O)N3CCCCC3)C2=O)c1	25.5*	2.3	-4.5	28.8	32.2	.
CC1CN(C(=O)c2ccc(NS(=O)(=O)c3ccc(C(C)(C)C)cc3)cc2)CC(C)O1 (stereo unspecified)	7.2	-2.2	5.3	-12.7	-5.1	.
CSc1nnc(NC(=O)c2nc(S(=O)(=O)Cc3ccccc3)ncc2Cl)s1	19.1	-5.9	6.7	-3.9	81.6*	.
Cc1cc(C)c2oc(-c3cccc(N)c3)nc2c1	-446.5	7.1	21.1	33.8	15.6	.
C(=Cc1c[nH]c2ccccc12)c1nccc2ccccc12	-451.4	.	.	.	72.7*	.
O=C(O)c1ccc(NC2=C/C(=N/S(=O)(=O)c3cccs3)c3ccccc3C2=O)cc1	98.5*	.	.	.	55.0*	.
NC(=O)Nc1ccc(C(=O)OCC(=O)Nc2sccc2C(N)=O)cc1	-4.7	-2.6	-1.9	3.5	19.0	.
CC(C)c1ccc(NC(=O)Nc2nc(C(N)COCc3ccccc3)cs2)cc1 (stereo unspecified)	13.9	.	.	.	76.7*	.
O=S(=O)(Nc1nc2ccccc2nc1N1CCc2ccccc2C1)c1ccc(Cl)cc1	-234.7	-0.4	58.3*	36.9	47.9	-35.0
CCc1ccc(/C=C/C(=O)c2ccc(N3CCOCC3)cc2)cc1	-19.5	-15.2	-0.6	-11.3	9.6	17.6
C[n+]1ccn(CC(=O)c2cc(C(C)(C)C)c(O)c(C(C)(C)C)c2)c1	11.6	-6.8	15.2	-1.3	14.1	.
O=C(Nc1nc(-c2ccccn2)cs1)c1ccc2c(c1)OCCO2	-12.4	6.8	-0.9	3.2	50.7*	49.4
CCc1c(C)nc2cc(-c3ccccc3)[nH]n2c1=O	-142.7	-7.5	2.7	1.3	14.7	.
Cc1cc(C(=O)COC(=O)c2ccc[nH]c2=O)c(C)n1C1CC1	5.0	-4.1	-3.2	-35.3	12.8	24.2
COCCN(C(=O)c1ccc2c(c1)C(=O)N(c1ccccc1Cl)C2=O)c1c(N)n(CC(C)C)c(=O)[nH]c1=O	4.1	.	.	.	-7.5	.
Cc1cnc(C(=O)OCC(=O)c2ccc(C)s2)cn1	1.8	2.7	2.9	-4.0	9.8	.
Cn1cccc1C(=O)NCc1ccc(Cl)cc1	6.0	-3.6	1.8	-6.9	8.5	.
CC(C)c1nnc(NC(=O)c2nc(S(=O)(=O)Cc3ccccc3)ncc2Cl)s1	11.9	-17.7	-0.8	-10.4	94.2*	.
CC1CCc2[nH]c3ccc(C(=O)N4CCCC(C(F)(F)F)C4)cc3c2C1 (stereo unspecified)	-21.2	-0.4	0.1	3.5	-2.1	.
CC(=O)Nc1cncc(-c2cccc(C(=O)N(C)C)c2)n1	-21.2	.	.	.	-15.9	.
N#CC1C(=O)NC(=O)CC12CCCCC2 (stereo unspecified)	1.0	.	.	.	0.7	.
CCOc1ccc(NS(=O)(=O)c2ccc(C(=O)NNC(=O)c3ccccc3O)cc2)cc1	-8.8	-6.8	-10.5	-0.8	-1.2	.
SMILES	SENP8 block-1	SENP8 block-2	SENP7 inh	SENP6 inh	C8 TRAIL sens	PPC-1+TRAIL kill
COc1ccccc1N1CCN(C(c2ccc(N(C)C)cc2)c2nnnn2CCc2ccccc2)CC1 (stereo unspecified)	46.6*	-3.1	-5.8	-4.2	2.6	19.0
O=[N+]([O-])c1cc(C(F)(F)F)ccc1N1CCN(S(=O)(=O)c2ccc3ccccc3c2)CC1	40.0*	-2.3	0.4	-10.1	15.5	4.5
COc1cccc(/C=C2\SC(=S)N(CCCC(=O)N(CCO)c3ccccc3)C2=O)c1	24.4	-5.3	-2.0	9.6	60.8*	.
O=C(O)c1ccc(N=Nc2c(O)[nH]c3ccccc23)cc1	16.5	97.3*	99.6*	99.3*	15.1	9.2
CC(=O)c1cnc2c(-c3ccc(Cl)cc3)cnn2c1C	-9.3	-6.2	0.9	-17.4	-2.9	10.1
CCC1=NN(C(=O)c2ccc(C)cc2)C(O)(c2ccc(Br)cc2)C1 (stereo unspecified)	7.8	-11.0	9.2	-0.1	9.7	9.0
CCCc1ccc(-c2ccc(/C=C/C(=O)O)cc2)nc1	-84.3	.	.	.	85.5*	56.1*
O=C(Nc1cccc(C(F)(F)F)c1)c1cc[n+]([O-])cc1	4.4	-6.7	-7.4	-30.7	7.3	.
O=C(/C=C/c1ccc(F)cc1)c1ccc(N2CCOCC2)cc1	-9.5	41.1	78.4*	79.8*	-2.6	9.7
Cc1ccc(N(CC(O)CN2C(=O)NC(C)(C)C2=O)S(=O)(=O)c2ccc([N+](=O)[O-])cc2)cc1 (stereo unspecified)	19.4	-1.9	2.5	11.6	3.4	.
CC(=O)NC(c1ccc(C)cc1)c1cc([N+](=O)[O-])c2cccnc2c1O (stereo unspecified)	41.9*	6.1	7.8	16.9	40.5	0.1
Cc1cc(C)cc(NC(=O)c2cc(C)n(Cc3cccs3)c2C)c1	-4.3	-25.4	-1.7	-11.2	51.1*	42.0
CCOC(=O)c1sc(NC(=O)c2ccc(OC(C)=O)cc2)nc1C	-52.9	68.2*	99.1*	98.0*	65.1*	49.8
O=C(COC(=O)COc1ccccc1)NC12CC3CC(CC(C3)C1)C2	9.5	6.1	1.2	16.2	-2.2	.
O=C(COc1ccccc1F)N/N=C1\CCCc2ccccc21	11.6	37.4	38.8	56.8*	1.3	18.3
CCOc1ccc(-c2ncncc2-c2ccccc2OC)c(O)c1	3.2	2.5	9.9	22.3	-9.6	.
NC(=O)c1oc2ccccc2c1NC(=O)c1ccc([N+](=O)[O-])o1	27.7	-3.5	18.8	-13.0	74.4*	.
